Our source for the binding signal values is paper PMC7862700, “An all-to-all approach to the identification of sequence-specific readers for epigenetic DNA modifications on cytosine”.

Test in all cases: DAPPL (digital affinity profiling via proximity ligation, sequencing); 10 mM Tris-HCl pH 7.5, 50 mM NaCl, 1 mM DTT, 4% glycerol, room temperature, 30 min; GST-TFs on glutathione beads, 16-mer random dsDNA library, 0.1% formaldehyde crosslink after washing; high values mean tight binding
One assay has as its target T1, FEV (Homo sapiens, UniProt Q99581 1-238).
T1 sequence: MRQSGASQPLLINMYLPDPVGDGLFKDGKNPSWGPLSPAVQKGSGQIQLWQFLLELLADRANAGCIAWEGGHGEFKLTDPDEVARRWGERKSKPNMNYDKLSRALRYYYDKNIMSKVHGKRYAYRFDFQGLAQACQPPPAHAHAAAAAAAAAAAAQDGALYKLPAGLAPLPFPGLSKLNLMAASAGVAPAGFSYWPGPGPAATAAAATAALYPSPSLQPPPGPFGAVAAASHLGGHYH
The following applies: protein: recombinant; tags: N-terminal GST; dsDNA, one strand shown. The procedure, abridged:
(§1)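 After expression in yeast as GST fusions, human transcription factors were bound to glutathione beads, DNA-barcoded and mixed with a tag-only sample. The pools were incubated with 200 nmole of a 16-mer random double-stranded DNA library in Tris/NaCl/DTT/glycerol buffer (30 min, room temperature), washed and crosslinked with 0.1% formaldehyde. Proximity ligation with BsaI/T4 ligase ran for 1 h at 37 °C, before PCR amplification and sequencing on an Illumina NextSeq500. Binding signal is a hexamer's read frequency for a factor divided by its frequency for the tag-only sample.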

In a further assay the target is ETV5 (Homo sapiens, UniProt P41161 1-510). The following applies: protein: recombinant; tags: N-terminal GST; dsDNA, one strand shown. The procedure, abridged:
as §1

For another assay, the target named is HSF1 (Homo sapiens, UniProt Q00613 1-529). The note with it: protein: recombinant; tags: N-terminal GST; chain copies: 3; dsDNA, one strand shown. The procedure, abridged:
as §1

Another assay deals with T2, SPIC (Homo sapiens, UniProt Q8N5J4 1-248).
T2 sequence: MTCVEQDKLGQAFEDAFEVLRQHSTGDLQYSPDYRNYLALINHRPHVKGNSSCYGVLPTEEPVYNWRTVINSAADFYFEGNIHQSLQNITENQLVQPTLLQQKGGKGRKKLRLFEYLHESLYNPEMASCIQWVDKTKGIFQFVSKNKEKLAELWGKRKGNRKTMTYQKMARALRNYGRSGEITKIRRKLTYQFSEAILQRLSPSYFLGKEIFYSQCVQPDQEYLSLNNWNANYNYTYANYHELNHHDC
The note with it: protein: recombinant; tags: N-terminal GST; dsDNA, one strand shown. In short, it runs like this: as §1

The target of a further assay is ELF4 (Homo sapiens, UniProt Q99607 1-663). The note with it: protein: recombinant; tags: N-terminal GST; dsDNA, one strand shown. In short, it runs like this:
as §1

The next assay has as its target T3, ELK4 (Homo sapiens, UniProt P28324-2 1-405).
T3 sequence: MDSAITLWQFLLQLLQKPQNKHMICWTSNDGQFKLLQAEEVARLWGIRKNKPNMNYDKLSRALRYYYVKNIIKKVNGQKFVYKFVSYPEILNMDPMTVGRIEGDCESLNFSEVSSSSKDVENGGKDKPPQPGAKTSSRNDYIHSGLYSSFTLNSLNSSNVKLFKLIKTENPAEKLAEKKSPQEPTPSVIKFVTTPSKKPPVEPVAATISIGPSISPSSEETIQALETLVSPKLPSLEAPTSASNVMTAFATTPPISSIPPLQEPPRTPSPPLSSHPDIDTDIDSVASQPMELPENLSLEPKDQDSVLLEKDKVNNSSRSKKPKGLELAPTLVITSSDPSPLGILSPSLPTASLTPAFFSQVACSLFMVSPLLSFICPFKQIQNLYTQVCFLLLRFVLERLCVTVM
The note with it: protein: recombinant; tags: N-terminal GST; dsDNA, one strand shown. In short, it runs like this:
as §1

For the next assay, the target named is T4, ETV2 (Homo sapiens, UniProt O00321 1-342).
T4 sequence: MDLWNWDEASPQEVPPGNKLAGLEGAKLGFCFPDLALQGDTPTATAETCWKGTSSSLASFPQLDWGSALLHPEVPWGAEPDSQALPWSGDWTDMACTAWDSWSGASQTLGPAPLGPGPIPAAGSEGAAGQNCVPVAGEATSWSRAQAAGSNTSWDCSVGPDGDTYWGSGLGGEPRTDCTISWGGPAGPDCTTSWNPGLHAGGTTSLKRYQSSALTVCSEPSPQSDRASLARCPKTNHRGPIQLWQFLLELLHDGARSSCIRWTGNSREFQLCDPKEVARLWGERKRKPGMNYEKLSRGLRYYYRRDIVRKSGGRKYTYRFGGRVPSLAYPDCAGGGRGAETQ
The following applies: protein: recombinant; tags: N-terminal GST; dsDNA, one strand shown. The procedure, abridged: as §1

The target in a further assay is T5, ELF3 (Homo sapiens, UniProt P78545 1-371).
T5 sequence: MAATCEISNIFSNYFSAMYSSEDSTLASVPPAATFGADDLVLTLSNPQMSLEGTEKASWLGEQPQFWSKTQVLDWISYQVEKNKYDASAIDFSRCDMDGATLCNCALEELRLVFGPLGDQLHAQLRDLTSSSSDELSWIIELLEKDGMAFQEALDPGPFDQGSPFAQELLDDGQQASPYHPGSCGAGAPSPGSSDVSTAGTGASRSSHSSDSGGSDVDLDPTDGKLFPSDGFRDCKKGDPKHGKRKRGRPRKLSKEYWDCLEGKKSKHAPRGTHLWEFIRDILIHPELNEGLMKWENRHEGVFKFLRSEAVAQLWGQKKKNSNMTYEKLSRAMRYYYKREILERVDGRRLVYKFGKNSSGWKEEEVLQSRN
The following applies: protein: recombinant; tags: N-terminal GST; dsDNA, one strand shown. The procedure, abridged:
as §1

In another assay the target is CRX (Homo sapiens, UniProt O43186 1-299). The following applies: protein: recombinant; tags: N-terminal GST; dsDNA, one strand shown. In short, it runs like this:
as §1

A further assay has as its target ETV1 (Homo sapiens, UniProt P50549 1-477). The note with it: protein: recombinant; tags: N-terminal GST; dsDNA, one strand shown. The procedure, abridged: as §1
The target in a further assay is T6, ERF (Homo sapiens, UniProt P50548 1-548).
T6 sequence: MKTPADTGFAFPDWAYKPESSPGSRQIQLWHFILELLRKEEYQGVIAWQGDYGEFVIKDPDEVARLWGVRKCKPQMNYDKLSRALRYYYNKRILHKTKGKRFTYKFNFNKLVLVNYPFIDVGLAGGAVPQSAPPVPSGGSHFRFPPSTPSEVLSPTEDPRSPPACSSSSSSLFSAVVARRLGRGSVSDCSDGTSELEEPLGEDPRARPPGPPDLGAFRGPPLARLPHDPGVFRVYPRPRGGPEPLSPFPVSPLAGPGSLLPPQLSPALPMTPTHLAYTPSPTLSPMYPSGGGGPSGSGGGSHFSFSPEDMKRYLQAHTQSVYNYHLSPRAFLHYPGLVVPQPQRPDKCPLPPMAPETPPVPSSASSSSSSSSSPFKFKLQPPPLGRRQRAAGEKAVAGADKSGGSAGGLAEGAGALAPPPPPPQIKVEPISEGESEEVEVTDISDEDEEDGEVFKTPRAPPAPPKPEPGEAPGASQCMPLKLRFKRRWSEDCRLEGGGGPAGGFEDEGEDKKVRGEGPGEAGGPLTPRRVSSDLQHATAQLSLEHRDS
The note with it: protein: recombinant; tags: N-terminal GST; dsDNA, one strand shown. In short, it runs like this:
as §1

The target in the next assay is T7, ETV3L (Homo sapiens, UniProt Q6ZN32 1-361).
T7 sequence: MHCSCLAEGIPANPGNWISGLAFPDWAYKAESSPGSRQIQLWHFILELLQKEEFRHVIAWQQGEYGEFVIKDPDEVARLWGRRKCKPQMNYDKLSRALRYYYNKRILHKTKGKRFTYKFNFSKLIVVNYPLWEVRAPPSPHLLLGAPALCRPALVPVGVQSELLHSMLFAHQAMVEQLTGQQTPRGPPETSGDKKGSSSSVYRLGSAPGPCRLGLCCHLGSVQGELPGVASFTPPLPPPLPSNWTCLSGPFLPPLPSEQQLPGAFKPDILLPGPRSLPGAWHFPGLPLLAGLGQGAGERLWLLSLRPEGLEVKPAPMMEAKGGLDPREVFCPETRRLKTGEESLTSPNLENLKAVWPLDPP
The note with it: protein: recombinant; tags: N-terminal GST; dsDNA, one strand shown. In short, it runs like this: as §1

For a further assay, the target named is T8, ETS2 (Homo sapiens, UniProt P15036 1-469).
T8 sequence: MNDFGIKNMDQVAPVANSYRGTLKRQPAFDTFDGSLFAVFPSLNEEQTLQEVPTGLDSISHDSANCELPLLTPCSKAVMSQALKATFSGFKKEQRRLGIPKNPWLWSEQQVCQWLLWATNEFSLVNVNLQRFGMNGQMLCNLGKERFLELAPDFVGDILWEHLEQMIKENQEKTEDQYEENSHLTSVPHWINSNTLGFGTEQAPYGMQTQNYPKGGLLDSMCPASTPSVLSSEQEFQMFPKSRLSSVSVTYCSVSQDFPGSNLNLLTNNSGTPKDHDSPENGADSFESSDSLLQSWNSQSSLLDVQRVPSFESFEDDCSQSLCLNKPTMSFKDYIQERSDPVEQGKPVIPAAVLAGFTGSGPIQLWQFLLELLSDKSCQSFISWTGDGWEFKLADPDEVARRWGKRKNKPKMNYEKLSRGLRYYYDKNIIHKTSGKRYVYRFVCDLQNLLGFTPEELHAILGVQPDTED
The following applies: protein: recombinant; tags: N-terminal GST; dsDNA, one strand shown. The procedure, abridged:
as §1

For the next assay, the target named is T9, SPDEF (Homo sapiens, UniProt O95238 1-335).
T9 sequence: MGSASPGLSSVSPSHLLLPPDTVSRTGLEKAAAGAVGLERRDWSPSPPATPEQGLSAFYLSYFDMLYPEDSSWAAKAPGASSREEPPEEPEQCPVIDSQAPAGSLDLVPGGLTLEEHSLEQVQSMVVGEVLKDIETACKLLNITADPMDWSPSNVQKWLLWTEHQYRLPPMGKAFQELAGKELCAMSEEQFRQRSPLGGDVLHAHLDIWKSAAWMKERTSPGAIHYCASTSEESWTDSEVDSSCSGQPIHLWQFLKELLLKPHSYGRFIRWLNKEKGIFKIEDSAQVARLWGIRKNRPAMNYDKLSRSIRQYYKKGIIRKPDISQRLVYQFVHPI
The following applies: protein: recombinant; tags: N-terminal GST; dsDNA, one strand shown. The procedure, abridged: as §1

The next assay has as its target T10, ETV7 (Homo sapiens, UniProt Q9Y603 1-341).
T10 sequence: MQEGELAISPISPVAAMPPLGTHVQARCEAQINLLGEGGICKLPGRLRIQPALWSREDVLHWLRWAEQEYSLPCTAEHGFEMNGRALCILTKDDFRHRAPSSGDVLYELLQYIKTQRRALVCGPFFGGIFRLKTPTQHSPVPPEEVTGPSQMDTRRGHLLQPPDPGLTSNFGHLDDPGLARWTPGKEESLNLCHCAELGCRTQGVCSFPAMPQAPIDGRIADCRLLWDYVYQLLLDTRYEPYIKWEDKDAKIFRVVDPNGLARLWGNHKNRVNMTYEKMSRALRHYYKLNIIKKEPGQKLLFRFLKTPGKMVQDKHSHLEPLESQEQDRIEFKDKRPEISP
The note with it: protein: recombinant; tags: N-terminal GST; dsDNA, one strand shown. The procedure, abridged: as §1

For the next assay, the target named is T11, ELF5 (Homo sapiens, UniProt Q9UKW6-2 1-255).
T11 sequence: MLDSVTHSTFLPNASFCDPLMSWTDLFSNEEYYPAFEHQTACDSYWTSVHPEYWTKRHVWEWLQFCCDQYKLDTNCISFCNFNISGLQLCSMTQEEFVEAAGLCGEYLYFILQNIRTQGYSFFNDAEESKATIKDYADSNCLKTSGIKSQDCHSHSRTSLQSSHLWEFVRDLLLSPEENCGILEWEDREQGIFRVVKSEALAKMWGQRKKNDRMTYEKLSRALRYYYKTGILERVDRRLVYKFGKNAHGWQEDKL
The following applies: protein: recombinant; tags: N-terminal GST; dsDNA, one strand shown. The procedure, abridged: as §1

In another assay the target is T12, ETV3 (Homo sapiens, UniProt P41162-2 1-143).
T12 sequence: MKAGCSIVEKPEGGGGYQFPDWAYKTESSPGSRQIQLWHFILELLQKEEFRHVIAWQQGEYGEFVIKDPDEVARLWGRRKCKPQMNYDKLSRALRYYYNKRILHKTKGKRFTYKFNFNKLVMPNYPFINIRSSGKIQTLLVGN
The following applies: protein: recombinant; tags: N-terminal GST; dsDNA, one strand shown. The procedure, abridged:
as §1

The target of a further assay is ETV6 (Homo sapiens, UniProt P41212 1-452). The following applies: protein: recombinant; tags: N-terminal GST; dsDNA, one strand shown. The procedure, abridged: as §1
Chain of ETV6 (P41212 whole entry): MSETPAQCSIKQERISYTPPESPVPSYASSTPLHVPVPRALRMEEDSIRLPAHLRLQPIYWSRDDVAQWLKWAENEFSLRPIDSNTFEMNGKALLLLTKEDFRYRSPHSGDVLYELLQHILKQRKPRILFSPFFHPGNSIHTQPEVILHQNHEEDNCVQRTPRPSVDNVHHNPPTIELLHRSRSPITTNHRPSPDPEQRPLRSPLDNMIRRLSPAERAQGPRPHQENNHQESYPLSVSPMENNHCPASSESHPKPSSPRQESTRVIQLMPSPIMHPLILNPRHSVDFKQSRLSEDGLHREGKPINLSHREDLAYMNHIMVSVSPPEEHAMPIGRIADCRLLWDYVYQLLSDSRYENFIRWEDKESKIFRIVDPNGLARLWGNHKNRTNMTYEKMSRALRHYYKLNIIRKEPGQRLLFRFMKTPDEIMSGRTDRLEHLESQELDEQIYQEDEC

Chain of CRX (O43186 whole entry): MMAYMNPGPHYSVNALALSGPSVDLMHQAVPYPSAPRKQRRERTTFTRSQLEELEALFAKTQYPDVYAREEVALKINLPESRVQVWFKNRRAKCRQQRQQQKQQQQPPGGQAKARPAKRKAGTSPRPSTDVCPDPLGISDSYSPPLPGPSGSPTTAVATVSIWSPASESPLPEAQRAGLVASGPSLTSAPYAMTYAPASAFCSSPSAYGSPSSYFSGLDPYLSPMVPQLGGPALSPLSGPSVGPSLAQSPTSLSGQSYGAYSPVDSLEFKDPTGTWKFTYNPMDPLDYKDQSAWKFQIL
Chain of ETV5 (P41161 whole entry): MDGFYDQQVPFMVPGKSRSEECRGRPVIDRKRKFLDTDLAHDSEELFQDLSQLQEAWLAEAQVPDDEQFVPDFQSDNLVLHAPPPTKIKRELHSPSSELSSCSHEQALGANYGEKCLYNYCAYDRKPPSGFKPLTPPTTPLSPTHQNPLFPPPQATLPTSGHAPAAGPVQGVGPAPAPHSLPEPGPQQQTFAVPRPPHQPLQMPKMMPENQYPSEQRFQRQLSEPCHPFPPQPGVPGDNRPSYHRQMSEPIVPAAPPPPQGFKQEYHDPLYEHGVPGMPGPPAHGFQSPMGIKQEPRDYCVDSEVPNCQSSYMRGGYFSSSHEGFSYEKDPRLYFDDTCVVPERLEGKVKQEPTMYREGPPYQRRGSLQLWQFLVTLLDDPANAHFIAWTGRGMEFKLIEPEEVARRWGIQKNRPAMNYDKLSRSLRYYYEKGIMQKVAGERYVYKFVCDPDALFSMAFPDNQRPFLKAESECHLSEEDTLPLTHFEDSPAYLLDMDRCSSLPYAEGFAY
Chain of HSF1 (Q00613 whole entry): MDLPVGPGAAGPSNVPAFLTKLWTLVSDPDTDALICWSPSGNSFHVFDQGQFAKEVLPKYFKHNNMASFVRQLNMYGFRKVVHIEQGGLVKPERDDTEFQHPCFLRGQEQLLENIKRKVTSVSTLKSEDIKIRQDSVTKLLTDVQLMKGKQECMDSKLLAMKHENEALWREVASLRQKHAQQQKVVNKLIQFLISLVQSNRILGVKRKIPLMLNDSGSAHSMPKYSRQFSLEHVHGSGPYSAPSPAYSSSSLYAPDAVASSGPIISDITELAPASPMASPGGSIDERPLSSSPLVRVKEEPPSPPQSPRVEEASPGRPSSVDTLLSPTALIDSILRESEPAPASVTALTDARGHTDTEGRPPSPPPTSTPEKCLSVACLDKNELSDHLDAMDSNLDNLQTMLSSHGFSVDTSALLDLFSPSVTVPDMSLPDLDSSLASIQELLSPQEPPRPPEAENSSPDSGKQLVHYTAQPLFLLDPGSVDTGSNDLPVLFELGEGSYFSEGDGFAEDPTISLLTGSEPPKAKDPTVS
Chain of ETV1 (P50549 whole entry): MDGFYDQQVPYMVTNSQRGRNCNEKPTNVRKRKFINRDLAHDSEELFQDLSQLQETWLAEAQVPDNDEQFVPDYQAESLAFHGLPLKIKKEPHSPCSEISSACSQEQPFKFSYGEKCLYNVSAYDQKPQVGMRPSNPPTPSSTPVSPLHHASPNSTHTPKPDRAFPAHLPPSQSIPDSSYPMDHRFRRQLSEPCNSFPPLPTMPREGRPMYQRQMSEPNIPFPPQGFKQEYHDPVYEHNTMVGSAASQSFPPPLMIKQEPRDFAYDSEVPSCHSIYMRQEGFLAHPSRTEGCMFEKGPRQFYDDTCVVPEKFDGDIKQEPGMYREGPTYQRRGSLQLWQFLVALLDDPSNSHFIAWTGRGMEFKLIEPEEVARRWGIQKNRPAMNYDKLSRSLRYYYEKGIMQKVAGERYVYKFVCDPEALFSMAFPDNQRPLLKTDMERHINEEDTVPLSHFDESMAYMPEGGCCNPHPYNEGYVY
Chain of ELF4 (Q99607 whole entry): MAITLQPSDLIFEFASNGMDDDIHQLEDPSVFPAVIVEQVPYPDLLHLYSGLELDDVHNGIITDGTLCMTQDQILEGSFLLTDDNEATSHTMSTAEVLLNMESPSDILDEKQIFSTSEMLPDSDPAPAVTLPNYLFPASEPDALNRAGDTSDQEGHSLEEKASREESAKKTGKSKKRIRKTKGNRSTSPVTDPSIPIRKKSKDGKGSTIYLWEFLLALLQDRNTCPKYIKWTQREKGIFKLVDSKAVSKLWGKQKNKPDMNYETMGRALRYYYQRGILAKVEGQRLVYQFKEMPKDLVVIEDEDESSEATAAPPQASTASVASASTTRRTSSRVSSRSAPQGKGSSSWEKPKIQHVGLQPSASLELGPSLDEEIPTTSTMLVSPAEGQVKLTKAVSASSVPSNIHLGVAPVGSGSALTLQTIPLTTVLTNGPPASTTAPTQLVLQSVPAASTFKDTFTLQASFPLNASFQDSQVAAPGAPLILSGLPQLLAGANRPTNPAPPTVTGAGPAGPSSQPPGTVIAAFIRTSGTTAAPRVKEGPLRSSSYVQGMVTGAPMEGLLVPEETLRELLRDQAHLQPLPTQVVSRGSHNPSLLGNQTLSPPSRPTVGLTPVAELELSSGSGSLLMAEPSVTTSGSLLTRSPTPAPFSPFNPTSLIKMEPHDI

Turning to AAGTTA, the binding signal in the assay with FEV was 1.15 fold enrichment (6-mer frequency, TF over GST control); with ETV5, 1.26 fold enrichment (6-mer frequency, TF over GST control); with HSF1, 1.09 fold enrichment (6-mer frequency, TF over GST control); with SPIC, 1.27 fold enrichment (6-mer frequency, TF over GST control); with ELF4, 1.28 fold enrichment (6-mer frequency, TF over GST control); with ELK4, 1.19 fold enrichment (6-mer frequency, TF over GST control). Moreover, the binding signal is 1.27 fold enrichment (6-mer frequency, TF over GST control) in the assay with ETV2; 1.15 fold enrichment (6-mer frequency, TF over GST control) with ELF3; 1.26 fold enrichment (6-mer frequency, TF over GST control) with CRX; 1.23 fold enrichment (6-mer frequency, TF over GST control) with ETV1; 1.24 fold enrichment (6-mer frequency, TF over GST control) in the assay with ERF; 1.18 fold enrichment (6-mer frequency, TF over GST control) with ETV3L. Moreover, the binding signal was 1.24 fold enrichment (6-mer frequency, TF over GST control) with ETS2; 1.08 fold enrichment (6-mer frequency, TF over GST control) with SPDEF; 1.21 fold enrichment (6-mer frequency, TF over GST control) in the assay with ETV7; 1.21 fold enrichment (6-mer frequency, TF over GST control) in the assay with ELF5; 1.19 fold enrichment (6-mer frequency, TF over GST control) in the assay with ETV3; 1.3 fold enrichment (6-mer frequency, TF over GST control) with ETV6.
